# In PubChem BioAssay (NCATS):
# Values without a mark were called inactive. Records with an inconclusive call do not appear. Activity calls are given as the source filed them. Calls follow the shape of the dose curve; as a rule, active = well fitted curve in the direction sought with a large enough effect; inconclusive = small, poorly fitted or top-dose-only effect, or another doubt; inactive = no such curve, though single readings can be large; an effect the other way counts as inactive or inconclusive.
# Tests used:
# [1] = target: Cytochrome P450 3A4 (Homo sapiens) (UniProt P08684); test: qHTS Assay for Inhibitors and Substrates of Cytochrome P450 3A4 (AID 884); also: nearly all actives have a fitted effect of over 50% in size; also: potency is read from the fitted curve at half-maximal effect; as to activity change, negative = inhibition: series mostly up to about 57 µM; % is scaled to controls: 0 for no effect and ±100 for the full control effect
# Summary of the method: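 20 nM human CYP3A4 with 25 uM Luciferin-PPXE (at KM) in 200 mM KPO4, preincubated 10 min with compound; NADPH regeneration started a 60 min RT reaction. Luciferin detected by luminescence, normalized to 57 uM ketoconazole as full inhibition.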
# [2] = target: Cytochrome P450 3A4 (Homo sapiens) (UniProt P08684); test: qHTS Assay for Activators of Cytochrome P450 3A4 (AID 885); also: nearly all actives have a fitted effect of over 65% in size; also: potency is read from the fitted curve at half-maximal effect
# Summary of the method: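 Human CYP3A4 (20 nM) with Luciferin-PPXE at 25 uM (its KM) in 200 mM KPO4; 10 min compound preincubation, then NADPH regeneration and 60 min reaction at RT. Luciferin read by luminescence; normalized to 57 uM ketoconazole full inhibition.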
# [3] = target: Cytochrome P450 2C9 (Homo sapiens) (UniProt P11712); test: qHTS Assay for Inhibitors and Substrates of Cytochrome P450 2C9 (AID 883); also: % is scaled to controls: 0 for no effect and ±100 for the full control effect; nearly all actives have a fitted effect of over 60% in size
# Summary of the method: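 Human CYP2C9 (10nM) with Luciferin-H at 100uM (its KM) in 25mM KPO4; compound preincubated 10 min at 37C, then NADPH regeneration for 60 min at 37C. Luciferin read by luminescence after detection reagent; normalized to 57uM sulphaphenazole as full inhibition.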
# [4] = target: Cytochrome P450 2D6 (Homo sapiens) (UniProt P10635); test: qHTS Assay for Inhibitors and Substrates of Cytochrome P450 2D6 (AID 891); also: nearly all actives have a fitted effect of over 60% in size; also: potency is read from the fitted curve at half-maximal effect;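 as to activity change, negative = inhibition: luciferin methyl ether substrate demethylated by CYP2D6 with NADPH regeneration; % is scaled to controls: 0 for no effect and ±100 for the full control effect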
# Summary of the method: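 Human CYP2D6 (5 nM) with 30 uM Luciferin-ME EGE (at Km) in 100 mM KPO4, compound preincubated 10 min, then NADPH regeneration system for 60 min at room temperature. Luciferin read by luminescence; normalized to 1.43 uM quinidine.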
# [5] = target: Cytochrome P450 2C19 (Homo sapiens) (UniProt P33261); test: qHTS Assay for Inhibitors and Substrates of Cytochrome P450 2C19 (AID 899); also: % is scaled to controls: 0 for no effect and ±100 for the full control effect; nearly all actives have a fitted effect of over 60% in size
# Summary of the method: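 5 nM human CYP2C19 with 10uM Luciferin-H EGE (at KM) in 50mM KPO4, compound preincubated 10 min at 37C, then NADPH regeneration for 60 min at 37C. Luciferin read by luminescence after detection reagent; normalized to 57uM ketoconazole as full inhibition.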
# [6] = target: Alpha-galactosidase (Coffea arabica) (UniProt Q42656); test: Counterscreen for Glucocerebrosidase Inhibitors: qHTS Assay for Coffee Bean alpha-Galactosidase at pH 4.5 (AID 957);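 also: series mostly up to about 77 µM; plate controls were enzyme alone for no effect and no enzyme for full effect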
# Summary of the method: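 Coffee bean enzyme (2 nM) with 80 uM 4-methylumbelliferyl alpha-D-galactopyranoside in 50 mM citric acid, 0.005% Tween-20, pH 4.5, 20 min at room temperature; compounds 0.7 nM–77 uM. Stopped at pH 10, fluorescence 365/440 nm; AC50 from Hill fits.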
# [7] = target: Alpha-galactosidase (Coffea arabica) (UniProt Q42656); test: Counterscreen for Glucocerebrosidase Inhibitors: qHTS Assay for Coffee Bean alpha-Galactosidase at pH 5.9 (AID 998);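 also: plate controls were uninhibited enzyme for no effect and no-enzyme basal signal for full effect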
# Summary of the method: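 Green coffee bean enzyme (2 nM) with 4-methylumbelliferyl alpha-D-galactopyranoside (80 uM) in 50 mM citric acid, 0.005% Tween-20, pH 5.9, 20 min at room temperature; compounds 0.7 nM–77 uM. Stopped at pH 10, fluorescence Ex365/Em440; Hill-fit AC50.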
# [8] = Confirmation and Secondary Assay for Modulators of Hemoglobin Beta Chain Splicing at IVS2 654 locus (AID 910);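 also: HeLa cells stably carrying EGFP split by mutant beta-globin IVS2-654 intron; % of control where 0% means no effect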
# Summary of the method: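 HeLa cells stably expressing EGFP interrupted by β-globin IVS2-654 intron, seeded overnight in Opti-MEM/2% FCS, then treated 2 days at 37 °C. Restored splicing read as total peak GFP intensity per well by laser scanning cytometry (488 nm excitation, 500–520 nm emission); 500 nM antisense PNA as control.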
# [9] = Confirmation and Secondary Assay for Modulators of Hemoglobin Beta Chain Splicing at IVS2 705 locus (AID 930);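 also: HeLa cells stably expressing the EGFP-705 splicing reporter; series mostly up to about 46 µM; % of control where 0% means no effect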
# Summary of the method: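 HeLa cells stably carrying EGFP interrupted by mutant beta-globin IVS2-705 intron (CMV-driven) were seeded at 500 cells/well, treated next day with compound for 2 days at 37C; corrected splicing restores EGFP, read as total peak GFP intensity per well.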
# Sequence of Cytochrome P450 2C9 (Homo sapiens) (P11712 whole entry, looked up): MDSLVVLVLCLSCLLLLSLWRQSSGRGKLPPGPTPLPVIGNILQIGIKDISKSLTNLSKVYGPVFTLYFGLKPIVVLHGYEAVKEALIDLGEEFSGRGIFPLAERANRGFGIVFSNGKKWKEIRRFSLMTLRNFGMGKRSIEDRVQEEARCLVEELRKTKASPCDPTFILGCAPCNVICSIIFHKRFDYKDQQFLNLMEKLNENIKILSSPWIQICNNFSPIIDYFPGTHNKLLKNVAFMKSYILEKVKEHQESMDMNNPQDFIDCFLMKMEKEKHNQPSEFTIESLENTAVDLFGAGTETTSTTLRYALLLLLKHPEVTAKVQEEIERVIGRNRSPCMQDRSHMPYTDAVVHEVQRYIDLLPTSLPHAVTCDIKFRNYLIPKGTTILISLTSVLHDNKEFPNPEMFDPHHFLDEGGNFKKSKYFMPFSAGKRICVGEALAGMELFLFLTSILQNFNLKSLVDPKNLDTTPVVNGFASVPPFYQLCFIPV
# Sequence of Cytochrome P450 2C19 (Homo sapiens) (P33261 whole entry, looked up): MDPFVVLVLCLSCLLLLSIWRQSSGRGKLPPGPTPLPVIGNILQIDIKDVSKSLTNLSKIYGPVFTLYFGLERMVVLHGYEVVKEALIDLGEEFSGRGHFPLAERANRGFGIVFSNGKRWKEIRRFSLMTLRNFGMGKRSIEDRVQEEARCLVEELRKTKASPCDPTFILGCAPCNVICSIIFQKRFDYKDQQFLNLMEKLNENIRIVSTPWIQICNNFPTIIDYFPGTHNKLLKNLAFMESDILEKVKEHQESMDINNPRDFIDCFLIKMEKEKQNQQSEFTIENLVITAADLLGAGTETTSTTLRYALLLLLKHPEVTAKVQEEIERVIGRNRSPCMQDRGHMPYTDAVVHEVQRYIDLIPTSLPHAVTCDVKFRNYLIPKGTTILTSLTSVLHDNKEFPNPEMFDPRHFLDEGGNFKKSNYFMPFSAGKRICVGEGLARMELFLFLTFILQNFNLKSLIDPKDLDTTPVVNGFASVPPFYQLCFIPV
# Sequence of Cytochrome P450 2D6 (Homo sapiens) (P10635 whole entry, looked up): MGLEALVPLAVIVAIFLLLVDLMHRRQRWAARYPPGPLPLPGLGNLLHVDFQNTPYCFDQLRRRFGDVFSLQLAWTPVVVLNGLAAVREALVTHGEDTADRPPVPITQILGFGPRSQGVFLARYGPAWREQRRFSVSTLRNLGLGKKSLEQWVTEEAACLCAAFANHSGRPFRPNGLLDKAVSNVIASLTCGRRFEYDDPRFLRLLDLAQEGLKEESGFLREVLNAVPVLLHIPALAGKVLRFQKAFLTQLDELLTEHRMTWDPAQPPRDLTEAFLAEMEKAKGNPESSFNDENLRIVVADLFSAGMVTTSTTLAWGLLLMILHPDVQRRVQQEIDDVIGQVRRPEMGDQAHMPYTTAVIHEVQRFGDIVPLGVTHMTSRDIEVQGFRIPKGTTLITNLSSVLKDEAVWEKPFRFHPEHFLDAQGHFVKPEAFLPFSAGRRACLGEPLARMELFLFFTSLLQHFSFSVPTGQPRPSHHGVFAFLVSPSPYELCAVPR
# Sequence of Alpha-galactosidase (Coffea arabica) (Q42656 whole entry, looked up): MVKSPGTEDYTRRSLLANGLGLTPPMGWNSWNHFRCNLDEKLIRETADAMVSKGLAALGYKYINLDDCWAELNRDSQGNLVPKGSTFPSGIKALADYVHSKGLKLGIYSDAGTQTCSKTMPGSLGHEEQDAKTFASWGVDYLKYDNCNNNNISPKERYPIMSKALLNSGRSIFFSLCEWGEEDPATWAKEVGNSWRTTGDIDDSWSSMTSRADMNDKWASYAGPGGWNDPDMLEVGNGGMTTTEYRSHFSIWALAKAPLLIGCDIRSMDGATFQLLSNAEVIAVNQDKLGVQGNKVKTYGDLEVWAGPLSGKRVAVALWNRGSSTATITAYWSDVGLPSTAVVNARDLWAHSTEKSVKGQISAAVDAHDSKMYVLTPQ
smiles,measurement,setting,value
CC1(C)C(=O)C=C[C@]2(C)C1CC(=O)[C@]1(C)C2CC[C@@]2(C)C(c3ccoc3)OC(=O)C3O[C@@]321 (stereo partly specified),Potency,[1],2.51 µM (active)
same,Potency,[2],inactive
Cc1[nH]cnc1CCN,Potency,[1],inactive
CC(C)=CCCC(C)C1CC[C@@]2(C)C3=C(CC[C@@]12C)C1(C)CCC(O)C(C)(C)C1CC3 (stereo partly specified),Potency,[1],15.8 µM (active)
same,Potency,[2],inactive
CCC1CN2CCC1CC2C(Oc1cc2ccccc2c2ccccc12)c1ccnc2ccc(O)cc12 (stereo unspecified),"activity change, negative = inhibition",[3],22% [at 11.4 µM]
same,"activity change, negative = inhibition",[1],-10.8% [at 11.4 µM]
same,"activity change, negative = inhibition",[4],-1.58% [at 11.4 µM]
same,"activity, negative = inhibition",[5],16.1% [at 11.4 µM]
CC(=O)[C@]1(O)CCC2C3C=C(Cl)C4=CC(=O)C5CC5[C@@]4(C)C3CC[C@]21C (stereo partly specified),Potency,[1],inactive
c1ccc(-c2cc3c(nc2-c2ccccc2)CCNC3)cc1,"activity change, negative = inhibition",[3],-10% [at 11.4 µM]
same,"activity change, negative = inhibition",[4],5.57% [at 11.4 µM]
same,"activity, negative = inhibition",[5],24.9% [at 11.4 µM]
CC1Cc2c(cnc3c2CN(C)CC3)CO1 (stereo unspecified),"activity change, negative = inhibition",[3],12.6% [at 11.4 µM]
same,"activity change, negative = inhibition",[1],-13.4% [at 11.4 µM]
same,"activity change, negative = inhibition",[4],10.1% [at 11.4 µM]
same,"activity, negative = inhibition",[5],9.03% [at 11.4 µM]
Nc1nc(N)c2nc(CNc3ccc(C(=O)N[C@H](CCC(=O)O)C(=O)O)cc3)cnc2n1,Potency,[3],inactive
same,outcome,[6],inactive
same,outcome,[7],inactive
CC1=CC[C@@H]2[C@@H](C1)c1c(O)cc(CC#CCCCNS(C)(=O)=O)cc1OC2(C)C,Potency,[1],2.51 µM (active)
same,Potency,[2],inactive
O=S(=O)(O)c1cc(N=C=S)ccc1/C=C/c1ccc(N=C=S)cc1S(=O)(=O)O,Potency,[1],12.6 µM (active)
same,Potency,[2],inactive
C=C(CO)C1Cc2c(ccc3c2OC2COc4cc(OC)c(OC)cc4C2C3=O)O1 (stereo unspecified),Potency,[1],31.6 µM (active)
same,Potency,[2],inactive
CC(C)CCCC1(C)C=Cc2c(O)c3c(c(CCC(C)C)c2O1)OC12C(CC4CC1C(C)(C)OC2(CCC(C)C(=O)O)C4O)C3=O (stereo unspecified),Potency,[1],inactive
same,Potency,[8],inactive
same,outcome,[9],inactive
COc1cc2c(cc1OC)[C@@H]1C(=O)c3ccc4c(c3OC1CO2)CC(C(C)C)O4 (stereo partly specified),Potency,[1],25.1 µM (active)
same,Potency,[2],inactive
same,Potency,[8],inactive
same,outcome,[9],inactive
COC1C=CC23c4cc5c(cc4CN(CC2O)C3C1)OCO5 (stereo unspecified),Potency,[2],inactive
COc1ccc(-c2oc3cc(OC)ccc3c(=O)c2O)cc1,Potency,[1],12.6 µM (active)
same,Potency,[2],inactive
COC(=O)[C@@H]1C[C@H]2CC[C@H](O)C[C@H]2N1CC1CC1,Potency,[2],inactive
c1cc(Cc2cnc[nH]2)ccn1,Potency,[1],3.98 µM (active)
same,Potency,[2],inactive
CC(C)C1C(=O)N2CCCC2[C@]2(O)O[C@@](NC(=O)[C@@H]3C=C4c5cccc6[nH]cc(c56)C[C@H]4N(C)C3)(C(C)C)C(=O)N12 (stereo partly specified),Potency,[1],1.26 µM (active)
same,Potency,[2],inactive
CC1(C)C(=O)[C@@H]2OC2[C@@]2(C)C1CC(O)[C@]1(C)C2CC[C@@]2(C)C(c3ccoc3)OC(=O)C3OC312 (stereo partly specified),Potency,[1],1 µM (active)
same,Potency,[2],inactive
same,Potency,[8],inactive
same,outcome,[9],inactive
CCCCCCCCCc1ccc(OCCOCCOCCOCCOCCOCCOCCOCCOCCO)cc1,Potency,[1],31.6 µM (active)
same,Potency,[2],inactive
C[C@@]12CC[C@@H]3[C@H](CCC4=CC(=O)CC[C@]43C)[C@@H]1CC[C@@H]2C(=O)Cn1cnc2c(=S)nc[nH]c21,"activity change, negative = inhibition",[1],119% [at 11.4 µM]
same,Potency,[2],3.16 µM (active)
CCCN1[C@@H]2C[C@@H](O)CC[C@@H]2C[C@H]1C(=O)OC,Potency,[2],inactive
C=CCc1cc(OC)c2c(c1OC)OCO2,Potency,[1],7.94 µM (active)
same,Potency,[2],inactive
same,Potency,[8],inactive
same,outcome,[9],inactive
CC(=O)OC1C[C@]2(C)C(C(C)=O)CCC2C2CCC3=CC(=O)CC[C@@]3(C)C12 (stereo partly specified),Potency,[1],7.94 µM (active)
same,Potency,[2],inactive
CC1=C(CC[C@H](C)CO)O[C@@H]2C[C@@H]3[C@H]4CC[C@H]5C[C@@H](O)CC[C@]5(C)[C@@H]4CC(=O)[C@@]3(C)[C@@H]12,"activity change, negative = inhibition",[1],87.6% [at 11.4 µM]
same,Potency,[2],3.98 µM (active)
COc1ccc2c(c1)CN([C@H](C)[C@@H]1CC[C@@H]3[C@H]4CC[C@H]5C[C@@H](O)CC[C@@]5(C)[C@H]4CC[C@]31C)CO2,"activity change, negative = inhibition",[1],321% [at 11.4 µM]
same,Potency,[2],3.98 µM (active)
same,Potency,[4],3.16 µM (active)
